Compounds without any hit were thinned out: in the full panel of roughly 83,000, 20% have a hit.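 Results are percent growth after 48 hours of single-concentration exposure. 100 means growth as in untreated cells, lower positive values show inhibition; negative values down to -100 show cell death.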 Unmarked numbers belong to inactive results. Active and inactive are the calls of the source. The calls were made as follows: active = growth percent below 10; inactive = the rest.
Tested on: PC-3 prostate
Test: NCI-60 one-dose screen, 48 h (100 = growth as untreated, 0 = no growth, -100 = all killed)
Settings: 10 µM

Structure (SMILES) | growth
O=C(O)c1ccccc1NCc1ccco1 | 111%
C/C(=C\c1cc(Cl)ccc1OCC(=O)O)[N+](=O)[O-] | 96.2%
CSC[C@H](NC(=O)COc1cccc2cnccc12)C(=O)NC(Cc1ccccc1)C(O)C(=O)N1CSC[C@H]1C(=O)NC(C)(C)C (some centres undefined) | 96.3%
COC1=CC(=O)c2nc(Cl)ccc2C1=O | 21.7%
CCOC(=O)CCCC(=O)OCC | 100%
N#Cc1ccc(NC(=O)Nc2cccc(C#N)c2)cc1 | 57.3%
CC(C)=C(NC(=O)c1ccccc1)C(=O)O | 87.8%
Cc1cc2nc(CC(=O)c3cccc([N+](=O)[O-])c3)c(=O)[nH]c2cc1C | 68%
COc1cc(C(=O)N/N=C/c2cccc([N+](=O)[O-])c2)cc(OC)c1OC | 67.5%
O=c1cc(-c2ccccc2)[nH]c2c1CCCC2 | 28.5%
CC1(c2ccccc2)NC(=O)NC1=O (centres undefined) | 98.6%
COC(=O)c1[nH]c(=O)c(C#N)c(C(=O)OC)c1C(=O)c1ccccc1 | 103%
CCCCOC(OCCCC)c1ccccc1 | 98.7%
CC1(O)OC(COc2ccc(Cl)cc2)COC1O (centres undefined) | 107%
CNc1nc(NC)c2cn[nH]c2n1 | 91.9%
CC(C)=NNc1ccc([N+](=O)[O-])cc1[N+](=O)[O-] | 87.3%
CC(=O)CC(=O)N(C)C | 92.8%

Structure (SMILES) | growth
Nc1ccc(N=Nc2ccc(S(=O)(=O)O)cc2)c2ccccc12 | 87.4%
c1ccc(Sc2ccccc2)cc1 | 95.9%
Cc1ccc(/C=C2\SC(=S)N(c3ccc(F)cc3)C2=O)o1 | 96.1%
COc1ccc2c(NCCCCCCCCNc3c4ccccc4nc4cc(OC)ccc34)c3ccccc3nc2c1 | -100% (active)
O=C(NCCNC(=O)c1ccc(Cl)cc1Cl)c1ccc(Cl)cc1Cl | 84.5%
Cc1nc2ccccc2c2nnc(SCC(=O)N(Cc3ccccc3)c3ccccc3)n12 | 84.1%
CCCCC(O)c1ccccc1 (centres undefined) | 97.9%
O=S(=O)(O)c1ccc(O)c2ccccc12 | 92%
O=C1Cc2ccccc2C(=O)O1 | 85.1%
Nc1nc(OCc2ccccc2)c2[nH]cnc2n1 | 84.4%
Cc1c(C(=O)O)c(=O)n(-c2ccccc2)n1C | 101%
COc1cc(/C=C/C(=O)c2ccccc2)cc(OC)c1OC | 58%
O=[N+]([O-])c1ccc(-c2noc(-c3cccs3)n2)cc1 | 90.3%
CC(=O)OCC1OC(OC2=C(CC=C(C)C)C(=O)c3ccccc3C2=O)C(OC(C)=O)C(OC(C)=O)C1OC(C)=O (centres undefined) | -6.07% (active)
CCCCC/C=N/Nc1nc(C)cc(=O)[nH]1 | 88.7%
[O-][N+](=Nc1cccc(Cl)c1)c1cccc(Cl)c1 | 96.4%
COc1ccc(-c2cc3c(nn2)-c2ccccc2C3=O)cc1 | 18%

From PubChem BioAssay (NCI)
